# Screening data (PubChem)
# Hits are enriched below; roughly 3.1% of the tested compounds scored in any of these assays.
# uPA surface inh = qHTS for Inhibitors of Cell Surface uPA Generation. cell surface uPA generation assay, qHTS. Potency, µM (series often up to 38.3 µM), without a hit: at the highest dose activity change, negative = inhibition, hits mostly inhibitors. actives 0.31% (n = 330,000). AID 540303, 2011; active means well fitted inhibition curve with a large enough effect; inconclusive means small, poorly fitted or top-dose-only effect; inactive means no such curve, though single readings can be large or run the other way; tested in mouse RAW 264.7 cells; further: potency means the concentration at half of the fitted maximal effect; on the % scale 0 is the no-effect control and ±100 the full control effect; nearly all actives have a fitted effect of over 55% in size
# D3 antag = qHTS of D3 Dopamine Receptor Antagonist: qHTS; D(3) dopamine receptor (Homo sapiens), P35462; actives 2.5% (n = 360,000); D3R cells, DiscoveRx beta-arrestin luminescence, antagonist mode; stronger effect = lower value; AID 652054, 2013; max response, negative = inhibition, %; in the data active means max response below about -50%; inconclusive means no clear call, values can overlap the other calls; further: on the % scale 0 is the no-effect control and ±100 the full control effect
# Target sequence (P35462 whole entry, looked up): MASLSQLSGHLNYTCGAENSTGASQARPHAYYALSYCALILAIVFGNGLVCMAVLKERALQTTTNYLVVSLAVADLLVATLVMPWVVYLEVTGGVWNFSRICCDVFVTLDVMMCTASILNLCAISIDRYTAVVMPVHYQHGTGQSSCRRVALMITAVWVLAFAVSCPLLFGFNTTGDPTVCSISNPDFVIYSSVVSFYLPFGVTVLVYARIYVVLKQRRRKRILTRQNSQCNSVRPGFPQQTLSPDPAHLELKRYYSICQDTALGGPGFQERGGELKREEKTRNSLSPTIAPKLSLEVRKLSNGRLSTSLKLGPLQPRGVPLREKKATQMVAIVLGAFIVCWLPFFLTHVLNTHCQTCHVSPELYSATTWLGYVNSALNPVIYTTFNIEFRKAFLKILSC
#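 Cells plated overnight at 1500 cells/well, then exposed to library compounds with dopamine controls for 90 minutes at 37 degrees C. DiscoveRx reagent added for 30–60 minutes at room temperature; luminescence read, quantitative HTS format.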
# D3 ag = qHTS of D3 Dopamine Receptor Agonist: qHTS. D3R DiscoveRx beta-arrestin cells, luminescence, 90 min. actives 0.58% (n = 410,000). max activation, %; in the data active means max activation above about 30%; further: 0% is about no effect
#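 Agonist mode: compounds and dopamine controls were applied to plated cells for 90 min at 37 degrees C after an overnight attachment at 1500 cells/well. Luminescent read-out followed 30 - 60 minutes at room temperature with DiscoveRx detection reagent.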
# RGS4 inhibitor = Inhibitors of Regulator of G Protein Signaling (RGS) 4: qHTS. actives 0.039% (n = 390,000). Regulator of G-protein signaling 4 (Homo sapiens), P49798. Potency, µM (top dose mostly 114 µM), inactives show at the highest dose activity change, negative = inhibition, actives largely listed as inhibitors. Transcreener GDP fluorescence polarization, RGS4-accelerated GTP hydrolysis. AID 504845, 2011; active means well fitted inhibition curve with a large enough effect; inconclusive means small, poorly fitted or top-dose-only effect; inactive means no such curve, though single readings can be large or run the other way; further: potency means the concentration at half of the fitted maximal effect; on the % scale 0 is the no-effect control and ±100 the full control effect; nearly all actives have a fitted effect of over 75% in size
# Target sequence (P49798 whole entry, looked up): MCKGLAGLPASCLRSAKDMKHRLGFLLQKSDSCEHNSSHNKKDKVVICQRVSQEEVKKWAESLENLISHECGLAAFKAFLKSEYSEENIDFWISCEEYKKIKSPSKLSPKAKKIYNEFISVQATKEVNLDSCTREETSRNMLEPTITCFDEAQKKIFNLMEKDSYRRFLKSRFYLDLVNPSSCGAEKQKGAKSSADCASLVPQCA
#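 MLSMR compounds (23 nl, pin-transferred) preincubated 10 min at room temperature with a 500nM (2x) first reagent, then RGS4 at 900nM (2x) plus Transcreener GDP mix added; fluorescence polarization (620/688 nm) read before and after 90 min at 30 °C.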
# * hit, by the source's call; ? = inconclusive; nt = no result given; [ ] = dose if it differs, or a comment.
SMILES,uPA surface inh,D3 antag,D3 ag,RGS4 inhibitor
Cc1cccc(C(=O)Nc2cccc(OCc3cc(=O)n4c(C)csc4n3)c2)c1,nt,nt,-4,5%
O=C(Nc1nc(N2C(=O)c3ccccc3C2=O)n(-c2ccccc2)n1)c1ccc(F)cc1,-3%,-55*,12,11%
CCOC(=O)C1CCN(Cc2cccc(OC)c2)CC1,1%,-23,-14,-33%
O=C(c1ccc(Cl)cc1)C1CCCN(Cc2cnn(-c3ccccc3)c2)C1 (configuration not stated),-2%,-71*,-13,5%
Cc1ccc(C(=O)Nc2cccc(C(=O)NCc3ccccc3)c2)cc1,10µM*,-4,2,6%
CCOc1ccc2nc(NC(=O)c3ccccn3)sc2c1,-7%,-63*,-23,-9%
c1ccc(-c2csc(CN3CCCCC3)n2)cc1,-6%,-50*,-17,-5%
OCCN1CCN(Cc2ccc3ccccc3c2)CC1,9%,-16,-15,-10%
Cn1c(CCN2CCCCC2)nc2cc(NC(=O)NC3CCCCC3)ccc21,-11%,-9,-13,18%[11.4 µM]
CCN(C(=O)CSc1nnc(-c2cc3occc3n2C)n1-c1ccccc1C)c1ccccc1,nt,nt,-2,17%
FC(F)(F)c1ccc(Cl)c(Nc2nnc(-c3ccncc3)s2)c1,nt,-56*,-8,nt
CSCCC(NS(=O)(=O)c1ccccc1)C(=O)OCc1cc(=O)oc2cc(O)ccc12 (configuration not stated),9%,-52*,-1,-2%
CC[C@@]12C(=O)N(c3ccc(OC)cc3)C(=O)N1[C@H](c1cccc(C)c1)[C@@H]1C(=O)N(Cc3ccccc3)C(=O)[C@@H]12,-8%,7,45*,4%
CC(C)(C)OC(=O)[C@H](Cc1ccccc1)NC(=O)c1[nH]cnc1C(=O)Nc1cccc(Cl)c1,-20%,-54*,0,2%
CCN(CC)S(=O)(=O)c1ccc(OC)c(NC(=O)c2ccc([N+](=O)[O-])cc2)c1,4%,-17,-6,?
CCN(CC)CCOC(=O)/C=C/c1ccccc1,0%,-63*,-17,16%
Cc1ccc(S(=O)(=O)NC(C)(C)CN2CCC(Cc3ccccc3)CC2)cc1,?,-59*,-19,-7%
CCOC(=O)c1cc(S(=O)(=O)N2CCN(c3ccc(C)cc3C)CC2)[nH]n1,nt,nt,16,-7%
COc1ccc(N2CCN(C(=O)C3Cc4ccccc4N3C(C)=O)CC2)cc1 (configuration not stated),nt,nt,-9,20%
CC(CN1CCN(C)CC1)OC(=O)c1ccc(Cl)cc1 (configuration not stated),-2%,-14,-11,-4%
CC(C)CC(=O)N1CCC(N2CCN(c3ccccc3)CC2)CC1,1%,?,14,?
CC(C)(C)OC(=O)C[C@H]1C/C=C\C[C@@H](CC(=O)N(CCO)Cc2ccccc2)C(=O)N2CCC[C@@H]2COC1=O,-4%,-12,-21,-14%
Clc1cccc(-n2ncc3c(NCCCn4ccnc4)ncnc32)c1,nt,nt,-4,-1%
COc1ccccc1NC(=O)CSc1nnc(-c2ccccn2)o1,-1%,12,32*,-10%
CC(C)c1[nH]nc2c1C1(CCN(Cc3ccccc3)CC1)C(C#N)=C(N)O2,5%,-92*,1,-47%
SMILES,uPA surface inh,D3 antag,D3 ag,RGS4 inhibitor
COc1ccc(CCNC(=O)C(=O)NCC2CCCN2S(=O)(=O)c2ccc(OC)cc2)cc1 (configuration not stated),-4%,28,34*,11%
NC(=O)c1ccc(NCCc2cccs2)cc1,nt,-50*,-8,nt
Cc1ccc(Cl)cc1-c1cc(C(=O)NCc2ccccc2)[nH]n1,nt,-51*,-14,nt
CNC(=S)NNC(=O)c1cccn(Cc2cccc(Cl)c2)c1=O,nt,27,-5,-22%
CS(=O)(=O)c1ncc(Cl)c(C(=O)Nc2ccc(OC(F)F)cc2)n1,-14%,-152*,-19,?
CC1(C)CC(=O)C(C=Nc2ccccc2C(=O)O)=C(O)C1,1%,19,1,2%
CCOc1ccc(NC(=O)CCS(=O)(=O)c2cccc3nonc23)cc1,nt,nt,-18,-15%
CCCCNC(=O)C1CC(c2ccc(C(F)(F)F)cc2)=NO1 (configuration not stated),8%,9,20,-7%
Cc1ccc(OCCCC(=O)NCc2ccco2)cc1,nt,-30,22,-14%
O=C(Nc1ccc2nc(-c3ccc4nc[nH]c4c3)[nH]c2c1)c1cccs1,5%,-69*,-5,-130%[56.9 µM]
O=C(NCC(=O)N1CCN(C(c2ccccc2)c2ccccc2)CC1)c1ccccc1Br,nt,9,1,nt
Cc1ccc(Cl)cc1N1CCN(C(=O)CCCCCn2c(=O)[nH]c3ccccc3c2=O)CC1,nt,nt,-5,-3%
CCn1c(=S)sc2c(=O)n(CC(=O)Nc3ccccc3C(F)(F)F)c(C)nc21,-5%,-7,32*,16%
N#Cc1c(Nc2ccccc2Cl)s[nH]c1=O,-8%,-65*,-3,?
O=C(Nc1cc2c(cc1C(=O)c1ccccc1)OCCO2)c1ccc(Br)cc1,nt,nt,-16,-5%
c1ccc(-c2ccccc2OCCCCN2CCCCCC2)cc1,?,-86*,-3,-6%
COc1ccccc1/C=N/NC(=O)CC(=O)Nc1ccc(Cl)c(Cl)c1,-1%,-65*,-2,18%
COCCCNC(=O)CCSc1ccc(Cl)cc1,2%,-13,-2,11%
COc1ccccc1NC(=O)CCNS(=O)(=O)c1ccc2c(c1)CCCC(=O)N2,nt,nt,-7,22%
COc1ccc(-c2cc3ccccc3n2CC(O)CN2CCC(C)CC2)cc1 (configuration not stated),-15%,-111*,-14,-14%
O=C[C@H](O)[C@@H](O)[C@H](O)[C@H](O)CO,nt,nt,10,nt
Oc1cc2c(cc1CN1CCc3ccccc3C1)OCO2,3%,?,-26,6%
CC(/C=C1\SC(=S)N(NC(=O)c2ccncc2)C1=O)=C\c1ccccc1,1%,-11,-6,-13%
COc1ccc(CCNC2CCc3ccccc3C2)cc1 (configuration not stated),-11%,?,-9,25%
COc1ccccc1N1CCN(CC(O)c2c(C)[nH]c3ccccc23)CC1 (configuration not stated),-10%,-79*,-6,8%
